Screening data deposited in PubChem by National Center for Advancing Translational Sciences (NCATS).
NTMT1 inh: Primary qHTS for Inhibitors of N-terminal methyltransferase 1 (NTMT1): MTaseGlo Assay; N-terminal Xaa-Pro-Lys N-methyltransferase 1 (Homo sapiens), Q9BV86; NTMT1 MTase-Glo SAH luminescence, purified enzyme; Potency, µM (top dose mostly 114 µM), most hits filed as inhibitors; 2.5% of 59,000 active; AID 1645870, 2021; further: nearly all actives have a fitted effect of over 65% in size
Target sequence (Q9BV86 whole entry, looked up): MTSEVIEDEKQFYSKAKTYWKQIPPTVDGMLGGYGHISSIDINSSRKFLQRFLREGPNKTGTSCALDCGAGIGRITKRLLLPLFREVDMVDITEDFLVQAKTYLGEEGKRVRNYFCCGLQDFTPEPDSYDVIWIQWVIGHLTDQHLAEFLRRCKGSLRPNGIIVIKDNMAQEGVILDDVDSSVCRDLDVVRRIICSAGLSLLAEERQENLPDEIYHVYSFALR
HTT-AS promoter: Primary qHTS for Identification of Small Molecule Activators of Huntingtin-Antisense Promoter Activity | HEK293 HTT-AS promoter firefly luciferase reporter, 24 h; response scale: percent change from vehicle, -100% = no light | Potency, µM (top dose mostly 57.5 µM), hits mostly activators | 0.24% of 48,000 active; further: nearly all actives have a fitted effect of over 55% in size
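HEK293 Fluc reporter, 2,500 cells/well, 24 h pre-culture; cpds up to 57.5 uM final, 24 h 37 degrees C; Dual-Glo, 10 min RT; normalized vehicle = 0%, zero RLU = -100%.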
DRV1 agonist: qHTS for Agonists of Human Resolvin D1 Receptor DRV1 | Probable G-protein coupled receptor 32 (Homo sapiens), O75388 | activation, % at 76.9 µM | 2.5% of 48,000 active | AID 1346428, 2018 | CHO-K1 GPR32 beta-arrestin PathHunter luminescence, 90 min; zero percent set by DMSO-only wells;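 active means activation of at least 60% and not above a set upper limit, about 1 call in 100 departs from these limits; inconclusive means activation of 40% to 60%, or above that upper limit; inactive means activation under 40%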
Target sequence (O75388 whole entry, looked up): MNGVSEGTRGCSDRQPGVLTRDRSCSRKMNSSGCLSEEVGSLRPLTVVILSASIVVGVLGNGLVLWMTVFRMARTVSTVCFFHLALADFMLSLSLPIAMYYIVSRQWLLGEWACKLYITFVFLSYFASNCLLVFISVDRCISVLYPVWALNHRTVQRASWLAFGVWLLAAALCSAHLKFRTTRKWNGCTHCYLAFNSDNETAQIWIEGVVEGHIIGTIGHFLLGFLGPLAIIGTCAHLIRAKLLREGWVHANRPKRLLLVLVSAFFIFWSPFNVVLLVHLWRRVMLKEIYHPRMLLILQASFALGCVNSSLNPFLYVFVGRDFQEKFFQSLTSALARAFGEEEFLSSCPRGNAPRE
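Engineered CHO-K1 line co-expressing GPR32-ProLink and EA-beta-arrestin. Compound treatment lasted 90 min at 37 °C. Luminescence was recorded after 1 h with substrate at ambient temperature, relative to DMSO basal wells.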
HTT promoter inh: Primary qHTS for Identification of Small Molecule Inhibitors of Huntingtin Promoter Activity; HEK293 HTT promoter firefly luciferase reporter, 24 h; Potency, µM (series often up to 57.5 µM), most hits filed as inhibitors; 0.93% of 48,000 active; further: nearly all actives have a fitted effect of over 50% in size
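Firefly luciferase signal from promoter-reporter HEK293 cells was scaled between vehicle (0%) and zero RLU (-100%). Compounds were tested at final concentrations of up to 57.5 uM over 24 h at 37 degrees C. PTC124 at 50 uM final served as control inhibitor.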
SKOV3 invasion: Primary qHTS assay for Inhibitors of ovarian cancer metastasis using an organotypic tumor microenvironment (TME) model; 0.1% of 46,000 active; AID 1963576, 2024; SKOV3ip1-GFP adhesion/invasion on 3D omental model, fluorescence; Potency, µM (doses to about 45.8 µM), most hits filed as inhibitors; further: nearly all actives have a fitted effect of over 65% in size
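A 3D layer of primary human omental fibroblasts, mesothelial cells, fibronectin and collagen I, grown 48 hr, received SKOV3ip1-GFP cells in serum-free medium plus compounds at 0.36-46 umol/L. After 2 hr RT and 16 hr 37 C, fixed adherent GFP cells were counted; normalized to DMSO and tomatine.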
Of the large screens only hits and unclear results are named; the others gave an inactive call; ! = not confirmed by another sample. This is a sample that favours compounds with a hit; in the whole collection about 4.5% have one here. Unless noted, the call rests on the fitted dose curve; in most records, active means well fitted curve in the direction sought with a large enough effect; inconclusive means small, poorly fitted or top-dose-only effect, or another doubt; inactive means no such curve, though single readings can be large; an effect the other way counts as inactive or inconclusive.

Cc1ccc(Nc2cc(-c3ccccc3)nc(C)n2)cc1	HTT-AS promoter inconclusive
O=C(Nc1ccc(Br)cc1F)N1CC=C(c2c[nH]c3ccccc23)CC1	NTMT1 inh inconclusive, HTT promoter inh inconclusive
COc1cc(OC)cc(C(=O)Nc2cccc(-c3cn4cccnc4n3)c2)c1	DRV1 agonist inconclusive
NCc1ccc(OCCCc2sc(-c3ccc4c(c3)/C(=N/Nc3nc5ccccc5s3)CCC4)nc2C(=O)O)cc1	NTMT1 inh 40µM! (no result: HTT-AS promoter, DRV1 agonist, HTT promoter inh, SKOV3 invasion)
Cc1cc(S(=O)(=O)Nc2ccc(O)c(Sc3nc4ccccc4s3)c2)ccc1Cl	DRV1 agonist 101
Cc1cc2ccccc2n1CCNC(=O)c1cccc(Cl)c1	DRV1 agonist 116
O=C(CN1C(=O)CCSc2ccccc21)Nc1ccc(C(F)(F)F)cc1	DRV1 agonist 63, HTT promoter inh inconclusive
COC(=O)c1c(C)oc2ccc(N(C(=O)c3ccncc3)S(=O)(=O)c3ccc(OC)cc3)cc12	HTT promoter inh 2.2µM
Cc1c(C)c2c(cc(C)c3c(-c4ccccc4)coc32)oc1=O	none
Cc1ccc(C(=O)Nc2cccc(O)c2)cc1S(=O)(=O)N1CCCCCC1	NTMT1 inh inconclusive, DRV1 agonist 82
CC(C)c1ccccc1NC(=O)CSc1nnc(COc2ccccc2Cl)o1	DRV1 agonist 87
Cc1ccc(-c2noc(C3CC(=O)N(c4ccc5c(c4)OCCO5)C3)n2)cc1 (stereo not given)	none
Cc1ccc(Cn2c(=O)c3cccnc3n(CC(=O)Nc3cccc(C(F)(F)F)c3)c2=O)cc1	HTT promoter inh inconclusive
CCCCCCCCCCCCCCCCCC(=O)O	none (no result: SKOV3 invasion)
COCCCNC(=O)c1cnn(-c2ccccc2Cl)c1C1CCN(C(=O)OC(C)(C)C)CC1	NTMT1 inh 89µM
Cn1c(SCc2ccc(F)cc2)nc2ccc(C(=O)NCc3ccc(F)cc3)cc21	HTT promoter inh 25µM
CCc1ccccc1NC(=O)CCCN1C(=O)COc2ccc(C)cc21	none
O=C(Nc1ccc(F)c(Cl)c1)C1CCCN(c2cnccn2)C1 (stereo not given)	none
CCCN(CCC)CCNC(=O)c1nn(C)c2c1CS(=O)(=O)c1ccccc1-2	none
COc1ccc(-c2noc(CSc3nc4ccccc4[nH]3)n2)cc1	DRV1 agonist 96.1, HTT promoter inh inconclusive
CCN(c1ccccc1)c1nnc(NC(=O)Nc2cccc(C(F)(F)F)c2)s1	HTT promoter inh inconclusive
O=S(=O)(NCc1ccc(Cl)cc1)c1ccc(N2CCCCS2(=O)=O)cc1	HTT promoter inh inconclusive
Cc1cccc(N2CCN(C(=O)CCCn3c(=O)[nH]c4ccsc4c3=O)CC2)c1C	none
Cc1cccc(N2CCN(C(=O)c3ccc4c(Cl)c5c(nc4c3)CCCC5)CC2)c1C	none
COc1cccc(C(=O)Nc2cccc(-c3nc4ncccn4c3C)c2)c1	DRV1 agonist 61
Cc1ccc(NC(=O)COc2ccc(-c3nn(C)c(=O)c4ccccc34)cc2)cc1	HTT promoter inh inconclusive
COCCCc1sc(-c2ccccc2)nc1C(=O)Nc1ccccc1-c1nc2cc(CN3CCCC3)cnc2s1	none (no result: HTT-AS promoter, DRV1 agonist, HTT promoter inh, SKOV3 invasion)
CN1CCN(c2ccc(OC(F)(F)F)c(Nc3ncc4c(n3)-c3c(c(C(N)=O)nn3CCO)CC4)c2)CC1	none (no result: HTT-AS promoter, DRV1 agonist, HTT promoter inh, SKOV3 invasion)
COc1ccc(Br)cc1C(=O)Nc1ccc(-c2nc3cc(Cl)ccc3o2)cc1	none
CC(=O)Nc1cccc(NC(=O)CN2C(=O)CCSc3ccccc32)c1	SKOV3 invasion inconclusive
CCc1cccc(C)c1NC(=O)CSc1nc(C)cc(C)c1C(=O)Nc1ccccc1	HTT promoter inh inconclusive
O=C(Nc1c(Cl)cccc1Cl)c1cc(-c2cccc(O)c2)on1	DRV1 agonist 104.9 (no result: NTMT1 inh, HTT-AS promoter, HTT promoter inh)
CCCCC(CC)CNC(=O)CCCCCn1c(=O)[nH]c2ccsc2c1=O (stereo not given)	DRV1 agonist 80
Cc1ccc(CNC(=O)CN(c2ccc(C(C)C)cc2)S(=O)(=O)c2c(C)n[nH]c2C)cc1	DRV1 agonist 83
CCOC(=O)c1cc(C)n(CC2CCC(C(=O)Nc3ccc(Cl)cc3)CC2)c1C (stereo not given)	HTT promoter inh 4µM
CC(=O)c1cccc(NC(=O)CCCN2C(=O)COc3ccc(C)cc32)c1	NTMT1 inh 79µM, HTT promoter inh inconclusive
CCOc1ccc2ncc3c(-c4cccc(OC)c4)nn(-c4ccccc4)c3c2c1	NTMT1 inh 89.1µM
CCc1ccc(-n2c(=O)c3c4c(sc3n(CC(=O)NCCCOC)c2=O)CCC4)cc1	none
CCCNC(C)C(=O)Nc1ccccc1C (stereo not given)	none (no result: SKOV3 invasion)
CCOc1ccc(N(C)S(=O)(=O)c2ccc3[nH]cc(C(=O)NCc4ccccc4)c(=O)c3c2)cc1	none
Cn1ccc2c(OCC(=O)NCc3ccccc3Cl)cccc2c1=O	DRV1 agonist 86.1
Cc1ccc(NC(=O)c2cc(-c3cccs3)on2)cc1C	HTT-AS promoter 8.91µM
CCOC(=O)c1c(NC(C)=O)c2c3c(sc2n1Cc1cccc(Cl)c1)CCCC3	none
CC(C)c1cc(C(C)C)c(CC(=O)NS(=O)(=O)Oc2c(C(C)C)cccc2C(C)C)c(C(C)C)c1	NTMT1 inh 40µM!, HTT promoter inh inconclusive (no result: DRV1 agonist)
Cc1cc(C)n(-c2nnc(Nc3cc(Cl)ccc3C)c3ccccc23)n1	SKOV3 invasion inconclusive
CCCN(CCC)CC(O)Cn1cc(/C=C/C(=O)c2ccc(C)cc2)c2ccccc21 (stereo not given)	HTT promoter inh inconclusive, SKOV3 invasion inconclusive
O=C(COc1cccc(Cl)c1)N1CCC(c2nc3ccccc3s2)CC1	DRV1 agonist 72
COc1cccc(CN2CCc3nc(N4CCN(c5ncccn5)CC4)ncc3C2)c1	HTT promoter inh 25µM
O=C(NC1CCN(Cc2ccccc2)CC1)c1ccc(Cn2c(=O)c3ccccc3n(Cc3ccccc3)c2=O)cc1	NTMT1 inh 79µM
Cc1ccc(NS(=O)(=O)c2ccc3c(c2)CCCN3C(=O)C2CCC2)cc1Cl	HTT promoter inh 22.4µM
CC(=O)c1ccc(NS(=O)(=O)c2ccc3c(c2)NC(=O)CCS3)cc1	none
CCOC(=O)c1c(C)oc2ccc(N(C(=O)c3ccncc3)S(=O)(=O)c3ccc(F)cc3)cc12	HTT promoter inh inconclusive
COc1cccc(CNC(=O)c2sc3nc(C)cc(C)c3c2-n2cccc2)c1OC	none
